Experimental data from PubChem BioAssay (NCI).
About 83,000 compounds went through this panel and 20% of them were active in at least one assay; those are over-represented in the sample as a whole.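 Treatment: one concentration, 48 hours, 96-well format. Scoring: percent growth, with anything below 10 considered active.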 Values without a mark were called inactive. Active and inactive are the calls of the source.

Experiments:
Assay in all cases: NCI-60 one-dose screen, 48 h (100 = growth as untreated, 0 = no growth, -100 = all killed)
Conditions in all cases: 10 µM unless noted
[1] = tested on: HCT-15 colon
[2] = tested on: HT29 colon
[3] = tested on: SNB-75 CNS
[4] = tested on: SNB-19 CNS
[5] = tested on: U251 CNS
[6] = tested on: PC-3 prostate
[7] = tested on: SK-MEL-5 melanoma
[8] = tested on: UACC-62 melanoma
[9] = tested on: LOX IMVI melanoma
[10] = tested on: SK-MEL-28 melanoma

| Structure (SMILES) | growth [1] | growth [2] | growth [3] | growth [4] | growth [5] | growth [6] | growth [7] | growth [8] | growth [9] | growth [10] |
| --- | --- | --- | --- | --- | --- | --- | --- | --- | --- | --- |
| CCN=C1C=CC(=C(c2ccc(N(C)C)cc2)c2ccc(N(C)C)cc2)c2ccccc21 | -7.99% (active) | -18.7% (active) | -17.3% (active) | 14.8% | -3.23% (active) | -4.82% (active) | -95.5% (active) | -38% (active) | -10.8% (active) | -18.5% (active) |
| CCCCCCCCCCCCCCCCOC(=O)c1c(C)[nH]c(/C=C2\N=C(c3ccc[nH]3)C=C2OC)c1C | 56.3% | 13.6% | 51.4% | 84.6% | 41.7% | 45.6% | -80.8% (active) | -15.3% (active) | -83.9% (active) | 51.1% |
| CC(C)(C)C(=O)/C=C/c1ccc([N+](=O)[O-])cc1 | 42.1% | 50.2% | 81.1% | 66.9% | 58% | 55.3% | 81.7% | 74.4% | 36.9% | 92.1% |
| c1ccc2cc(Cn3c[n+](Cc4ccc5ccccc5c4)c4ccccc43)ccc2c1 | 53.6% | -80.6% (active) | -7.06% (active) | -20.1% (active) | -90.3% (active) | -19.4% (active) | -98.1% (active) | -70.1% (active) | -93.9% (active) | -28.9% (active) |
| CC1=C(C(=O)n2c3ccccc3c3ccccc32)C(c2cccc([N+](=O)[O-])c2)C(C(=O)n2c3ccccc3c3ccccc32)=C(C)N1 | 81.9% | 104% | 82.9% | 95.6% | 89.5% | 80.7% | 93.7% | 87.6% | 87.1% | 103% |
| O=C(NCc1ccc2c(c1)OCO2)NCC1CCCC(CNC(=O)NCc2ccc3c(c2)OCO3)C1 (stereo not given) | 99.2% | 110% | 97.3% | 87.7% | 103% | 102% | 102% | 95.8% | 97.9% | 114% |
| CCCC(O)Cn1ncc(C(=O)OCC)c1NC(=O)NCc1cccc(F)c1 (stereo not given) | 99.7% | 88.8% | 93.6% | 102% | 101% | 83.6% | 101% | 97.1% | 92.7% | 97.8% |
| Nc1c(C(=O)Nc2ccncc2)sc2nc3c(cc12)CCCCC3 | 64% | 52.9% | 93.5% | 95.9% | 83.7% | 83.8% | -0.0144% (active) | 80.7% | 84% | 82.5% |
| O=C1CCC(C(=O)NN(c2ccccc2)c2ccccc2)N1 (stereo not given) | 103% | 111% | 89.2% | 100% | 103% | 14.3% | 106% | 94.4% | 95% | 109% |
| COc1cccc(NC(=O)c2cccc(C3CCc4c(cc(OC)c(OC)c4OC)O3)c2)c1 (stereo not given) | 63.2% | 71.9% | 85.6% | 74.1% | 75.5% | 28.9% | 36.4% | 40.6% | 59.9% | 81.5% |
| COc1ccc(C2CC(c3ccc(Nc4nc(Nc5ccc(F)cc5)nc(Nc5ccc(F)cc5)n4)cc3)=NN2C(C)=O)cc1 (stereo not given) | 94.4% | 100% | 101% | 85.2% | 84.5% | 68.8% | 71.6% | 103% | 103% | 110% |
| CN1CCN(CCCOc2ccc3ncnc(Nc4ccc(Oc5cccc(F)c5)c(Cl)c4)c3c2)CC1 | -3.99% (active) | -25.1% (active) | 52.1% | 34.8% | 8.27% (active) | 8.64% (active) | -96.3% (active) | -31.8% (active) | -91.6% (active) | -85.9% (active) |
| Nc1nc(C(=O)N/N=C/c2ccc(N3CCOCC3)cc2)nn1-c1ccc(S(N)(=O)=O)cc1 | 108% | 106% | 83% | 102% | 98.3% | 101% | 102% | 102% | 97.4% | 117% |
| C=CCn1c(SCC(=O)Nc2ccc(C(=O)/C=C/c3cc(OC)c(OC)c(OC)c3)cc2)nnc1-c1cc(-c2ccc(OC)cc2)nc2ccccc12 | 83.4% | 101% | 85.1% | 90.3% | 88.3% | 80% | 94.9% | 90.1% | 94.9% | 101% |
| CCN(C(=O)N1CCN(c2cc3c(cc2F)c(=O)c(C(=O)O)cn3C2CC2)CC1)c1nc(-c2ccc(C)cc2)cs1 | 8.05% (active) | 3.55% (active) | 30.5% | 18.8% | 16.3% | 10.8% | -32.8% (active) | -3.01% (active) | 7.36% (active) | 34.1% |
| COP(=O)(OC)c1nnn(-c2cccc([N+](=O)[O-])c2)c1C | 106% | 105% | 93.6% | 105% | 99.7% | 98.7% | 100% | 99.2% | 96% | 113% |
| O=C(O)CCCc1cnc2c3sccc3nc(SCc3c(Cl)cccc3Cl)n12 | 36.9% | 15.6% | 16% | 41% | 29.5% | 50.7% | 52.9% | 21.2% | 39.9% | 75.3% |
| O=C(Nc1ccc(F)cc1)Nc1ccccc1CNc1nc(Nc2ccc(OCCN3CCCC3)cc2)ncc1Cl | 38.8% | 6.13% (active) | -15.7% (active) | 45.8% | 20.6% | 61.7% | 44.9% | 95.2% | -57.6% (active) | -13.3% (active) |
| NC(CSC(c1ccccc1)(c1ccccc1)c1ccc2c(c1)OCO2)C(=O)O (stereo not given) | 25.4% | -5.15% (active) | 30.8% | 37.7% | -7.2% (active) | 18.7% | 8.31% (active) | 25.4% | 28.5% | 47.4% |
| COc1ccc(C2CC(c3ccc4c(c3)OCO4)=Nc3c(N)ncnc3N2)cc1 (stereo not given) | 94.3% | 106% | 86.6% | 88.8% | 101% | 98.6% | 87.8% | 90.3% | 101% | 112% |
| COc1ccccc1-n1c(-c2cc(O)ccc2C)cn2c3c(=O)[nH]c(=O)n(C)c3nc12 | 85.8% | 32% | -32% (active) | 82.1% | 83.8% | 67.1% | 77.3% | 77.8% | 38.9% | 96.9% |
| COc1ccc(C2=NN(C(=O)c3cc(OC)c(OC)c(OC)c3)C(c3ccc(N(C)C)cc3)C2)cc1 (stereo not given) | 10.6% | 19.1% | 18.1% | 37.6% | 15.6% | 20.6% | 5.24% (active) | 15.6% | 28.9% | 56.3% |
| COc1ccc2c(c1)c(-c1nonc1-c1c[nH]c3ccc(Br)cc13)cn2C | 22.2% | 11.9% | 63.3% | 52.2% | 34.9% | 43.8% | 57.1% | 38.2% | 22.4% | 61% |
| O=[N+]([O-])/C(=C\c1ccco1)c1ccccc1Cl | 67.7% | 69.7% | 64.8% | 79.7% | 72.6% | 45.8% | 76.7% | 33.8% | 64.2% | 60.3% |
| CCOC(=O)Nc1nc2ccc(SCC(C)C)cc2s1 | 25.5% | 9.7% (active) | 74.3% | 49.9% | 34.3% | 36.9% | 34.1% | 17.3% | 36.3% | 62.3% |
| O=C1OCC2=C1C(c1cccc(C(F)(F)F)c1)c1cc3c(cc1N2CCO)OCO3 (stereo not given) | 25.2% | 6.68% (active) | 19% | 30.1% | 21% | 25.9% | 20% | 48.4% | 40.6% | 57.3% |
| CN1CCN(c2ccc3c(c2)nc(NNC(=O)c2cnccn2)c2cccn23)CC1 | 23.9% | 28.6% | 66.7% | 34.9% | 32.2% | 47.3% | 31.2% | 12.9% | 10.3% | 24.8% |
